# Measured values published in PubChem BioAssay (EPA / NIEHS).
# Where “and” joins values, the source holds several entries; their conditions need not be identical. Identical values can stand only once. Inconclusive results are not listed. Calls of active or inactive are those of the source. Rule for the calls: active = hit-call score of the fitted dose curve at least 0.9, where 1 is the maximum; inconclusive = response in the unintended direction; inactive = score below 0.9.
# System: zebrafish Androgen Receptor (AR), gene 100005148
# Test: ATG_zfAR_XSP1: Attagene TRANS-FACTORIAL Multi-Species (XSP1) HepG2 Assay for zebrafish Androgen Receptor (AR) (AID 2283771)
# Procedure, shortened: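 Gain-of-signal versus DMSO was measured as reporter transcripts quantified by RT-PCR, fluorescent labelling and capillary electrophoresis after 24 h chemical exposure. The cells were HepG2 expressing a chimeric zebrafish AR-GAL4, co-stimulated with 3 nM 6-alpha-fluorotestosterone.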
row,SMILES,outcome
1,CC(C)(c1ccccc1)c1ccc(O)cc1,inactive
2,ClC(Cl)=C(c1ccc(Cl)cc1)c1ccc(Cl)cc1,inactive
3,Oc1ccc(C(c2ccc(O)cc2)(C(F)(F)F)C(F)(F)F)cc1,inactive

# Target: zebrafish Estrogen Receptor (ESR1), esr1 (gene 259252) (UniProt P57717)
# Test: ATG_zfER1_XSP1: Attagene TRANS-FACTORIAL Multi-Species (XSP1) HepG2 Assay for zebrafish Estrogen Receptor (ESR1) (AID 2283772)
# Procedure, shortened: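 Transfect HepG2 with GAL4-UAS multi-reporter constructs; treat 24 h (medium carries 3 nM 6-alpha-fluorotestosterone); extract RNA, reverse-transcribe, PCR-amplify, FAM-label, digest with HpaI; resolve by capillary electrophoresis and compare against DMSO baseline.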
# Sequence of zebrafish Estrogen Receptor (ESR1), esr1 (gene 259252) (P57717 whole entry, looked up): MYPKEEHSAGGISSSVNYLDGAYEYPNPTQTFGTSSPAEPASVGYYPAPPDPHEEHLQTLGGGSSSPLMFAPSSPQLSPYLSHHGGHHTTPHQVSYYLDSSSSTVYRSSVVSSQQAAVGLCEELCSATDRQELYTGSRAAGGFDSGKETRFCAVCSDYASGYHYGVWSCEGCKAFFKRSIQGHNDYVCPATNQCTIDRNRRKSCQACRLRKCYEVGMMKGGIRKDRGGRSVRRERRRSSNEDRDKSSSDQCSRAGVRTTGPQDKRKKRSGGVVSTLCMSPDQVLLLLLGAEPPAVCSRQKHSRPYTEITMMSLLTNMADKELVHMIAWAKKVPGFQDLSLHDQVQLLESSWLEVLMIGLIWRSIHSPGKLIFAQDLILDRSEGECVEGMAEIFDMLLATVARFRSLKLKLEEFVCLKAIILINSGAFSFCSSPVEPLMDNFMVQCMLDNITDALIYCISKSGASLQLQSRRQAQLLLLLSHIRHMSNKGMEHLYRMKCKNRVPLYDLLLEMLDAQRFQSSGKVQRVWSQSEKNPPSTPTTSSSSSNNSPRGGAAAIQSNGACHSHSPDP
SMILES,AC50,outcome
CC(C)(c1ccccc1)c1ccc(O)cc1,1.67 µM (active),
ClC(Cl)=C(c1ccc(Cl)cc1)c1ccc(Cl)cc1,,inactive
Oc1ccc(C(c2ccc(O)cc2)(C(F)(F)F)C(F)(F)F)cc1,187 nM (active) and 272 nM (active),

# System: zebrafish Estrogen Receptor (ESR2B), gene 317733
# Test: ATG_zfER2b_XSP1: Attagene TRANS-FACTORIAL Multi-Species (XSP1) HepG2 Assay for zebrafish Estrogen Receptor (ESR2B) (AID 2283773)
# Procedure, shortened: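 Human hepatoma HepG2, transiently transfected with multi-reporter units; exogenous zebrafish ESR2B-Gal4 activity measured. Exposure 24 h alongside 3 nM 6-alpha-fluorotestosterone to partly stimulate AR.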
row,SMILES,AC50
1,CC(C)(c1ccccc1)c1ccc(O)cc1,0.882 µM (active)
2,ClC(Cl)=C(c1ccc(Cl)cc1)c1ccc(Cl)cc1,5.92 µM (active)
3,CC(C)(O)C(=O)Nc1ccc([N+](=O)[O-])c(C(F)(F)F)c1,15.4 µM (active)
4,Oc1ccc(C(c2ccc(O)cc2)(C(F)(F)F)C(F)(F)F)cc1,105 nM (active) and 81.1 nM (active)

# System: frog Estrogen Receptor (ESR2), gene 100174814
# Test: ATG_frER2_XSP1: Attagene TRANS-FACTORIAL Multi-Species (XSP1) HepG2 Assay for frog Estrogen Receptor (ESR2) (AID 2283774)
# Procedure, shortened: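 Multiplexed TRANS-format reporter assay in human hepatoma HepG2: chimeric nuclear receptor-Gal4 activity reported as mRNA induction at 24 h, detected by fluorescent RT-PCR products on capillary electrophoresis and fitted upward from DMSO baseline.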
SMILES,AC50,outcome
CC(C)(c1ccccc1)c1ccc(O)cc1,525 nM (active),
ClC(Cl)=C(c1ccc(Cl)cc1)c1ccc(Cl)cc1,3830 nM (active),
CC(C)(O)C(=O)Nc1ccc([N+](=O)[O-])c(C(F)(F)F)c1,,inactive
Oc1ccc(C(c2ccc(O)cc2)(C(F)(F)F)C(F)(F)F)cc1,117 nM (active) and 78.3 nM (active),

# System: not listed separately
# Test: ACEA_AR_agonist_AUC_viability: ACEA Biosciences xCELLigence Real-Time Cell Analysis on Androgen Receptor Agonism for Viability (AID 2283775);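 for AC50: viability read 80 hours after compound addition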
# Procedure, shortened: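 Viability endpoint from xCELLigence impedance in 22Rv1 prostate cells at 80 h. Eight-point series, 100 uM maximum final.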
SMILES,AC50,outcome
CCOC(=O)C(O)(c1ccc(Cl)cc1)c1ccc(Cl)cc1,79.6 µM (active),
Clc1ccc(Cl)cc1,,inactive
O=S(=O)(O)C(F)(F)C(F)(F)C(F)(F)C(F)(F)C(F)(F)C(F)(F)F,,inactive
Cc1ccccc1O,,inactive
Oc1c(Cl)c(Cl)c(Cl)c(Cl)c1Cl,15.2 µM (active),
O=C(O)C(F)(F)C(F)(F)C(F)(F)C(F)(F)C(F)(F)C(F)(F)C(F)(F)C(F)(F)F,74.2 µM (active),
CCCN(CCC)N=O,,inactive
CCCCCCCCCc1ccc(O)cc1,22.9 µM (active),
CCOP(=S)(OCC)SCSC(C)(C)C,82.5 µM (active),
ClC1=C(Cl)[C@]2(Cl)[C@@H]3[C@@H]4C[C@@H]([C@H]5O[C@@H]45)[C@@H]3[C@@]1(Cl)C2(Cl)Cl,50 µM (active),
O=C(N[C@H]1CN2CCC1CC2)c1cc2ccoc2cn1,,inactive
O=S(=O)(O)C(F)(F)C(F)(F)C(F)(F)C(F)(F)F,,inactive
CC(c1ccc(O)cc1)(c1ccc(O)cc1)c1ccc(O)cc1,17.8 µM (active),
CC(C)(c1ccccc1)c1ccc(O)cc1,12.1 µM (active),
c1ccc(-c2ccccc2)cc1,,inactive
CN(C)CCO,,inactive
COc1ccc(O)c(C(C)(C)C)c1,81.3 µM (active),
ClC(Cl)=C(c1ccc(Cl)cc1)c1ccc(Cl)cc1,29.6 µM (active),
Cc1cccc([N+](=O)[O-])c1,,inactive
O=C(NC(=O)c1cc(F)c(F)cc1Cl)Nc1cc(F)ccc1N1CCC(C(=O)O)CC1,,inactive
COS(=O)(=O)OC,,inactive
ClC1=C(Cl)[C@]2(Cl)[C@@H]3[C@@H](Cl)[C@H]4O[C@H]4[C@@H]3C1(Cl)C2(Cl)Cl,,inactive
CC(C)(O)C(=O)Nc1ccc([N+](=O)[O-])c(C(F)(F)F)c1,84 µM (active),
Oc1ccc(C(c2ccc(O)cc2)(C(F)(F)F)C(F)(F)F)cc1,25.9 µM (active),
OCC(O)CO,,inactive
CCC(C)(c1ccc(O)cc1)c1ccc(O)cc1,50 µM (active),
CN(C)c1nc(=O)n(C2CCCCC2)c(=O)n1C,,inactive
O=C(NC(=O)c1c(F)cccc1F)Nc1cc(Cl)c(OC(F)(F)C(F)F)c(Cl)c1,50 µM (active),
CC(C)C(=O)OCC(C)(C)C(OC(=O)C(C)C)C(C)C (stereo not given),75 µM (active),

# System: not listed separately
# Test: ACEA_AR_antagonist_AUC_viability: ACEA Biosciences xCELLigence Real-Time Cell Analysis on Androgen Receptor Antagonism for Viability (AID 2283776);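 note: 22Rv1 human prostate cancer cells growing on impedance electrode plates; area under impedance growth curve at 80 h after dosing as viability; hits lower the growth signal relative to DMSO meaning cytotoxicity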
# Procedure, shortened: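 Real-time electrical impedance tracks 22Rv1 proliferation after continuous compound exposure (top 100 uM final, 1:4 steps, 8 concentrations). The 80 h area-under-curve serves as the cytotoxicity readout relative to DMSO.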
SMILES,AC50,outcome
CCOC(=O)C(O)(c1ccc(Cl)cc1)c1ccc(Cl)cc1,19.6 µM (active),
Clc1ccc(Cl)cc1,,inactive
O=S(=O)(O)C(F)(F)C(F)(F)C(F)(F)C(F)(F)C(F)(F)C(F)(F)F,,inactive
Cc1ccccc1O,,inactive
Oc1c(Cl)c(Cl)c(Cl)c(Cl)c1Cl,29.5 µM (active),
O=C(O)C(F)(F)C(F)(F)C(F)(F)C(F)(F)C(F)(F)C(F)(F)C(F)(F)C(F)(F)F,72 µM (active),
CCCN(CCC)N=O,,inactive
CCCCCCCCCc1ccc(O)cc1,19.1 µM (active),
CCOP(=S)(OCC)SCSC(C)(C)C,59.6 µM (active),
ClC1=C(Cl)[C@]2(Cl)[C@@H]3[C@@H]4C[C@@H]([C@H]5O[C@@H]45)[C@@H]3[C@@]1(Cl)C2(Cl)Cl,50 µM (active),
O=C(N[C@H]1CN2CCC1CC2)c1cc2ccoc2cn1,,inactive
O=S(=O)(O)C(F)(F)C(F)(F)C(F)(F)C(F)(F)F,,inactive
CC(c1ccc(O)cc1)(c1ccc(O)cc1)c1ccc(O)cc1,14.6 µM (active),
CC(C)(c1ccccc1)c1ccc(O)cc1,13.3 µM (active),
Nc1ccc(-c2ccc(N)cc2)cc1,,inactive
c1ccc(-c2ccccc2)cc1,,inactive

SMILES,AC50,outcome
CN(C)CCO,,inactive
COc1ccc(O)c(C(C)(C)C)c1,71 µM (active),
ClC(Cl)=C(c1ccc(Cl)cc1)c1ccc(Cl)cc1,21.4 µM (active),
Cc1cccc([N+](=O)[O-])c1,,inactive
O=C(NC(=O)c1cc(F)c(F)cc1Cl)Nc1cc(F)ccc1N1CCC(C(=O)O)CC1,,inactive
COS(=O)(=O)OC,,inactive
ClC1=C(Cl)[C@]2(Cl)[C@@H]3[C@@H](Cl)[C@H]4O[C@H]4[C@@H]3C1(Cl)C2(Cl)Cl,68.9 µM (active),
NS(=O)(=O)C(F)(F)C(F)(F)C(F)(F)C(F)(F)C(F)(F)C(F)(F)C(F)(F)C(F)(F)F,59.4 µM (active),
CC(C)(O)C(=O)Nc1ccc([N+](=O)[O-])c(C(F)(F)F)c1,10.9 µM (active),
Oc1ccc(C(c2ccc(O)cc2)(C(F)(F)F)C(F)(F)F)cc1,,inactive
O=C(O)C(F)(F)C(F)(F)C(F)(F)C(F)(F)C(F)(F)F,,inactive
OCC(O)CO,,inactive
CCC(C)(c1ccc(O)cc1)c1ccc(O)cc1,42.4 µM (active),
CN(C)c1nc(=O)n(C2CCCCC2)c(=O)n1C,,inactive
O=C(NC(=O)c1c(F)cccc1F)Nc1cc(Cl)c(OC(F)(F)C(F)F)c(Cl)c1,42.2 µM (active),
CC(C)C(=O)OCC(C)(C)C(OC(=O)C(C)C)C(C)C (stereo not given),90.1 µM (active),
